# High-throughput results deposited in PubChem BioAssay by several laboratories.
# The sample as a whole holds a higher share of hits than the screen did.
# GluA2 TARP mod: GluA2-stargazin AMPA receptor complex modulation. calls only at 30 µM. HEK293 GluA2+stargazin, membrane potential dye (FDSS), glutamate EC50; hits were called plate by plate, in both directions. O88602+P19491. 3.5% of 40,000 active;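 active means any of four per-well response measures lying three or more SD from its plate-wide compound average, in either direction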
# GIRK2 activator: Activators of human GIRK2-containing channels. activation (% efficacy), % for hits at 37.5 µM. HEK293 GIRK2/NPY4 cells, thallium flux fluorescence. 34,000 tested, under 10 active. P48051;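 active means primary screen hit, no activity in plain HEK293 cells, and in GIRK2-only cells above 5% efficacy rising with concentration; inactive means the rest, including fluorescent compounds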;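 further: efficacy is normalized control-subtracted fluorescence 15 s after thallium addition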
# Target sequence (P48051 whole entry, looked up): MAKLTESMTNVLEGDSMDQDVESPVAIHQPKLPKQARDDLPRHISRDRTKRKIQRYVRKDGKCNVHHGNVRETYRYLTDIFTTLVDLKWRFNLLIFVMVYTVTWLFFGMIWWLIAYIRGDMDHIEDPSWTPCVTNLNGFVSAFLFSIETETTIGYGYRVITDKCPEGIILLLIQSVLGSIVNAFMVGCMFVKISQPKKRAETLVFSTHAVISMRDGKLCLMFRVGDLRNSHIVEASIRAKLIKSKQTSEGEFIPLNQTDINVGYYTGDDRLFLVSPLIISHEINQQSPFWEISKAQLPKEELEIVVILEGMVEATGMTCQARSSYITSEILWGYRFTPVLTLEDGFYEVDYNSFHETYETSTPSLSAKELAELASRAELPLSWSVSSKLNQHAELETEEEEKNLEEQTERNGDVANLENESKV
# The depositor's hits bear a star; i = inactive; nt = not tested or not shown; + = active, no number.
SMILES,GluA2 TARP mod,GIRK2 activator
CSc1ccc(CC(=O)Nc2ccc([N+](=O)[O-])cc2)cc1,+,nt
COc1cccc(C(CNC(=O)C2(c3cccs3)CCCC2)N2CCOCC2)c1 (stereo not given),+,i
O=C(CCCCn1c(=O)[nH]c2ccccc2c1=O)NC1CCCCC1,i,i
CCOc1ccc(C(=O)Nc2cc3c4c(c2)CCC(=O)N4CCC3)cc1,i,i
Cc1ccc(S(=O)(=O)NCCOc2ccc(-c3ccc(F)cc3)nn2)cc1C,+,i
CCC1CCCCN1S(=O)(=O)c1cc(C)c(Br)cc1C (stereo not given),i,nt
O=C(NCCn1nc(-n2cccn2)ccc1=O)C1CCC1,nt,i
CCOc1ccc(CC(=O)Nc2ccc3c(c2)CCCN3S(=O)(=O)c2ccc(C)cc2)cc1,+,nt
COc1cc(/C=C2/SC(=S)N(c3ccc(C)c(C)c3)C2=O)ccc1O,i,nt
COc1ccc(Cl)cc1S(=O)(=O)Nc1cc(Cl)ccc1O,i,i
Cc1ccc(S(=O)(=O)Nc2ccc3c(c2)N(S(=O)(=O)c2ccc(C)cc2)CCC3)cc1,i,i
COC(=O)c1c(NC(=O)c2ccco2)sc2c1CC(C)(C)NC2(C)C,+,i
Cn1cccc1C(CNC(=O)C1CCN(S(C)(=O)=O)CC1)N1CCCC1 (stereo not given),+,i
COCC(C)(O)CNC(=O)c1ccc(Cl)cc1 (stereo not given),+,i
CCc1nnc(NS(=O)(=O)c2ccc(NC(=O)c3cc4cc([N+](=O)[O-])ccc4s3)cc2)s1,+,nt
O=C(NCCS(=O)(=O)N1CCN(Cc2ccccc2)CC1)c1cc2ccccc2o1,i,i
Cc1c(C)n2c3c(=O)n(CC(N)=O)c(=O)n(C)c3nc2n1C1CCCCC1,+,nt
COc1ccc(NC(=O)Cn2nc(C)c(Br)c2C)cc1,i,i
Cn1c(=O)c2c(SCC(N)=O)ccnc2n(C)c1=O,+,nt
COc1ccc(Cl)cc1NC(=O)Nc1cc(N2CCCS2(=O)=O)ccc1OC,+,i
CCOc1ccc(N2CCCCn3c2nc2c3c(=O)n(Cc3ccccc3)c(=O)n2C)cc1,i,nt
COc1ccc(-c2ccc3c(N)c(-c4ccc(C#N)cc4)sc3n2)cc1,+,i
O=C(C1CCCC1)N(CC1CCCO1)c1nc2ccc(Cl)cc2s1 (stereo not given),i,i
O=C(c1ccc2c(c1)OCCO2)N(CCN1CCOCC1)c1nc2c(F)cc(F)cc2s1,i,i
COCCn1c(N)c(S(=O)(=O)c2ccc(Cl)cc2)c2nc3ccccc3nc21,i,i
SMILES,GluA2 TARP mod,GIRK2 activator
O=S(=O)(NCCC(O)c1cccs1)c1ccc(OC(F)(F)F)cc1 (stereo not given),+,i
COc1ccc(S(=O)(=O)N2CCN=C2SCc2ccccc2C)cc1,i,nt
O=S(=O)(c1cccs1)N1CCC(c2nc(-c3ccccc3Cl)no2)CC1,nt,i
O=S(=O)(NCC(O)c1ccc(C(F)(F)F)cc1)c1ccccc1Cl (stereo not given),i,i
COc1ccccc1/C=C(\C#N)C(N)=C(C#N)C#N,+,i
Cc1cc(C(=O)N2CCC(c3nnc(-c4ccco4)s3)CC2)c(C)o1,i,i
O=C(NCC(O)c1ccsc1)c1c(F)cccc1F (stereo not given),i,i
NC(=O)CSc1nc(-c2ccccc2)c(NC(=O)c2ccccc2)s1,i,i
O=c1ccc(-c2ccco2)nn1CCCNS(=O)(=O)c1ccc2c(c1)CCCC2,+,i
Cc1ccc(C(=O)Nc2nnc(-c3cc(C)n(C)n3)o2)cc1C,i,i
CCOC(=O)N1CCc2c(sc(NC(=O)c3ccnn3CC)c2C(=O)OC)C1,+,i
CCOC(=O)C1=C(C)NC(=O)NC1c1ccc(OC)cc1 (stereo not given),i,nt
COCCn1c(=S)[nH]c2cc(C(=O)N3CCN(c4ccccc4)CC3)ccc2c1=O,i,i
O=C(c1ccccc1)N1N=C(c2ccc(F)cc2)CC1c1ccc2nccnc2c1 (stereo not given),nt,i
CC1CCN(CC(O)COCCOc2ccc(C(C)C)cc2)CC1 (stereo not given),nt,i
O=C(NCC(O)(c1ccco1)C1CC1)NC1CCCCC1 (stereo not given),+,i
Cc1cc(C)c(S(=O)(=O)Nc2ccc(F)cc2)c(C)c1N(C)S(C)(=O)=O,i,i
COc1ccc(N2CCN(C(=O)c3ccc(S(=O)(=O)N4CCCC4)cc3)CC2)nn1,nt,i
O=C(CCCS(=O)(=O)c1ccc(Cl)cc1)Nc1nnc(-c2ccco2)o1,i,nt
COc1ccc(-c2ccc(=O)n(CCCC(=O)N3CCc4ccccc43)n2)cc1OC,i,i
O=C(c1nc2ccccc2s1)N1CCC(c2ccsc2)CC1,i,i
Cc1cc(-c2nnc(NC(=O)c3ccc(S(=O)(=O)N4CCCCC4)cc3)o2)nn1C,+,i
COc1ccc2nc(N3CC(C(=O)N4CCc5cc(OC)c(OC)cc5C4)C3)sc2c1,i,i
CCc1ccc(NCc2cc3ccc(OC)cc3n(CC(=O)Nc3ccc(OC)cc3)c2=O)cc1,+,i
Brc1cccc(-c2nnc3sc(-c4cccnc4)nn23)c1,+,i
SMILES,GluA2 TARP mod,GIRK2 activator
Cc1nnc(C2CCN(C(=O)C3CCN(S(C)(=O)=O)CC3)CC2)s1,i,i
CC(C)(C)c1ccc(C(=O)Nn2cnc3c(cnn3C(C)(C)C)c2=O)cc1,i,nt
Cc1ccc(C(=O)Nc2cc(C(=O)N3CCC(C)CC3)cn(C)c2=O)cc1C,i,nt
Cc1ccc(-n2ccnc(SC(C)C(=O)c3ccc(C)c(C)c3)c2=O)cc1 (stereo not given),i,nt
N#C/C(=C\c1ccnc2ccccc12)c1nc(-c2ccc(F)cc2)cs1,i,i
C=CCN1CC(c2nc3ccccc3n2Cc2c(C)c(C)cc(C)c2C)CC1=O (stereo not given),+,nt
Cc1ccc(OCC(O)Cn2c(N3CCN(C)CC3)nc3c2c(=O)n(C)c(=O)n3C)cc1C (stereo not given),+,nt
CC(C)(C)N1CC(c2nc3ccccc3n2CCOc2ccc(Cl)cc2)CC1=O (stereo not given),i,nt
Cc1ccc(S(=O)(=O)NCCn2nc(C)c(Cl)c2C)c(C)c1,+,i
Cn1c(=O)c2cc(C(=O)NCC(O)CO)sc2n(C)c1=O (stereo not given),i,i
COC(CNC(=O)C(=O)Nc1ccc(N2CCCS2(=O)=O)cc1)OC,i,nt
O=S(=O)(CCCOc1ccc2c(c1)OCO2)NCCCc1ccccc1,nt,i
CS(=O)(=O)N1CCC(C(=O)N2CCN(Cc3nc(-c4ccccc4)cs3)CC2)CC1,i,i
CC(C)CNC(=O)c1cc2c(=O)n(C)c(=O)n(C)c2s1,i,i
COc1ccc(OC)c2sc(N(CCN3CCOCC3)C(=O)/C=C/c3ccc([N+](=O)[O-])cc3)nc12,i,i
CCOc1cn(-c2ccc(F)cc2)nc1C(=O)N1c2ccccc2CC1C (stereo not given),+,i
CC(=O)c1ccc(NC(=O)c2nnn(-c3ccccc3)c2CSc2ncccn2)cc1,i,i
CC(=O)N1CCc2c(sc3nc(SCc4ccc([N+](=O)[O-])cc4)n(Cc4ccco4)c(=O)c23)C1,i,nt
COc1ccc(NC(=O)/C(C#N)=C/N2CCN(c3cccc(Cl)c3)CC2)cc1,i,i
O=C(Nc1nc(-c2cccnc2)cs1)C1CCN(S(=O)(=O)c2cccs2)CC1,i,nt
O=C(Nc1cc(-c2ccco2)nn1-c1nc2c(c(=O)[nH]1)CCC2)C1CC1,+,i
